Bioassay records: PubChem BioAssay, several laboratories
Only some compounds are listed: those with a hit (about 4% of all), similar ones and a draw of the others.
TRPM1 prom inh – MITF TRPM1 promoter inhibition in SK-MEL-5 cells; inhibition, % at 12.5 µM; SK-MEL-5 TRPM1 promoter luciferase, 24 h; 0.83% of 330,000 active;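 active = mean inhibition across replicates of 60% or more, whatever share of single replicates reaches that level; inconclusive = some that reach 60%, reason not given; inactive = mean inhibition across replicates below 60%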
TWEAK-Fn14 inh – blocks TWEAK-Fn14 interaction in a reporter cell assay; 2% of 360,000 active; inhibition, % at 10 µM; TWEAK-stimulated Fn14 reporter cells, luciferase luminescence, 8 h; in the data active = inhibition above about 50%
LMP1 NFkB inh – reduces LMP1-driven NF-kappaB luciferase signal | inhibition, % at 12.5 µM | AID 504558 | LMP1-induced NF-kappaB luciferase reporter cells, luminescence | 0.69% of 350,000 active; in the data active = inhibition above about 41%; inconclusive = no clear call, values can overlap the other calls;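 note: 0% = neutral control wells and 100% = reference inhibitor control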
Peg3 prom inh – Peg3 promoter activity inhibition; HeLa PEG-Prom luciferase reporter, luminescence, overnight; inhibition, % at 20 µM; 1.7% of 360,000 active; AID 588405;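 active = inhibition of at least 50% at 20 µM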
HIF-2a inh – blocks HIF-2a reporter activity; 786-0 RCC cells HIF-2a reporter, luciferase luminescence, overnight; inhibition, % at 18.8 µM; 0.72% of 360,000 active; AID 624352;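 active = inhibition of the luminescence signal of 40% or more relative to plate controls, in a single-dose primary screen at 18.75 µM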
TROY NFkB inh – inhibitors of TROY-dependent NF-kB signaling | Q293 LMP1-TROYcd NF-kB luciferase reporter, 4 h | inhibition, % at 10 µM | 0.98% of 360,000 active;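 active = compounds whose plate-normalised and pattern-corrected inhibition of the luciferase reporter signal at the single screening dose is 50% or more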
An asterisk follows results filed as active; u = inconclusive; x = no result shown; ! = a repeat was not active.

SMILES | TRPM1 prom inh | TWEAK-Fn14 inh | LMP1 NFkB inh | Peg3 prom inh | HIF-2a inh | TROY NFkB inh
C[C@@H]1CC[C@]2(C(=O)O[C@@H]3O[C@H](CO)[C@@H](O)[C@H](O)[C@H]3O)CC[C@]3(C)C(=CCC4[C@@]5(C)CC[C@H](O[C@@H]6OC[C@H](O)[C@H](O[C@@H]7O[C@H](CO)[C@@H](O)[C@H](O)[C@H]7O)[C@H]6O)C(C)(C)C5CC[C@]43C)C2[C@]1(C)O (stereo not given in full) | 7 | -3 | -8 | -31 | 2 | -9
Cc1ccccc1OCc1nc2ccccc2c(=O)n1/N=C/c1cn[nH]c1-c1ccc(Br)cc1 | -17 | 15 | -1 | 61* | -5 | -33
CCCN(C(=O)CSc1ccccc1C(=O)O)C1CCS(=O)(=O)C1 (stereo not given) | -1 | 11 | -2 | -2 | 5 | -14
Cn1c(=O)c(C(=O)NNC(=O)c2cccc(Cl)c2)c(O)c2ccccc21 | 19 | 49 | -5 | 64* | 13 | 31
COc1cc(/C=N/n2c(-c3ccc4c(c3)NC(=O)CO4)csc2=Nc2cccc(C)c2)ccc1O | 16 | 65* | -6 | 28 | -30 | 12
COc1ccc(CN2CCC(N(CCc3ccccc3)Cc3ccccc3)CC2)c(OC)c1 | -5 | -13 | 5 | 63* | 19 | 2
O=C(Nc1ccc(Cl)cn1)C1CCCN(c2ncnc3c2nc2n3CCCCC2)C1 (stereo not given) | 2 | 14 | -4 | 56* | 12 | 11
O=c1[nH]c2cc(Cl)c(Cl)cc2o1 | 5 | -21 | -1 | 7 | 5 | 13
CCCCNS(=O)(=O)c1cccc(NC(=O)[C@@H]2O[C@H](CO)[C@@H](O)[C@H]2O)c1 | x | 0 | x | 11 | 7 | 7
CCc1nnc(NC(=O)CSc2nc(C)c3c(c2C#N)CCCC3)s1 | -29 | 58* | 0 | -148 | -201 | 65*
Cc1csc(NC(=O)c2ccc(S(=O)(=O)N3CCCC3)cc2)n1 | -18 | 1 | -1 | -77 | -134 | -30
CCCCn1c(N)c(N(CC(C)C)C(=O)CSc2nnc(-c3ccc(Cl)cc3)o2)c(=O)[nH]c1=O | -4 | 6 | 5 | -10 | -2 | -11
O=C(Nc1ccc2c(c1)OCCO2)C(c1cc2ccccc2o1)N1CCC(Cc2ccccc2)CC1 (stereo not given) | x | 90* | x | -33 | -40 | 85*
Cc1ccc(C(=O)Oc2ccccc2N2CCOCC2)cc1 | 9 | 31 | 10 | 9 | 7 | -14
O=C(Nc1cccc(S(=O)(=O)N2CCCCC2)c1)c1ccccc1NS(=O)(=O)c1ccc(F)cc1 | 18 | 58* | 2 | 37 | 4 | 54*
COCCCN(C(=O)Cc1csc(-c2cccc(Cl)c2)n1)c1c(N)n(Cc2ccccc2)c(=O)[nH]c1=O | 6 | -23 | 2 | 3 | -3 | -25
O=C(/C=C/c1ccccc1)c1ccc2ccccc2c1 | -52 | -13 | -27 | 78* | -220 | -83
CSc1ccc(NC(=O)NCCN2CCc3ccccc3C2)cc1 | -12 | -26 | -14 | -23 | -49 | -24
COc1ccc(C(CNC(=O)Cc2ccc3ccccc3c2)N(C)C)cc1 (stereo not given) | -7 | -7 | -3 | 12 | 6 | 12
O=C(Cn1cnc2ccccc21)Nc1ccc2c(c1)OCCCO2 | 0 | 15 | 17 | -57 | -85 | 8
CN1N=C2c3ccccc3CCCC2C1c1ccc(F)cc1 (stereo not given) | -15 | 25 | -24 | -153 | -175 | 11
CCOc1cc(/C=N\NC(=O)c2ccc(NC(=O)C(C)(C)C)cc2)ccc1OC(=O)c1cccc(C)c1 | 51 | 86* | 26 | 31 | 11 | 53*
Cc1cc(=O)n2c3ccccc3n(CC(O)CN3CCN(CCO)CC3)c2c1C#N (stereo not given) | 10 | 68* | -2 | 10 | 5 | 2
O=C(Nc1cccc(-c2cnc3ccccc3n2)c1)c1ccco1 | -13 | 48 | 2 | -133 | -137 | x
COC(=O)C1=C(C)N(Cc2ccccc2)C(=S)N[C@H]1c1cccc(F)c1 | x | -8 | -10 | 24 | 10 | 2
SMILES | TRPM1 prom inh | TWEAK-Fn14 inh | LMP1 NFkB inh | Peg3 prom inh | HIF-2a inh | TROY NFkB inh
CCn1c(=NC(=O)c2ccc(S(=O)(=O)N3CCOCC3)cc2)sc2cccc(OC)c21 | -6 | 60* | 26 | 9 | 10 | 38
CCCN(CC(=O)Nc1ccccc1C)C(=O)C1CCN(S(=O)(=O)c2ccc(C)c(C)c2)CC1 | x | -3 | 1 | 11 | 8 | -7
CN(Cc1ccccc1)Cc1ccccc1C(O)c1ccccc1 (stereo not given) | -6 | 5 | -11 | 22 | 11 | -7
Cc1ccc(-n2nnc(-c3nccn3C)n2)cc1 | 4 | 76* | 16 | -44 | -26 | 31
N#Cc1ccccc1OCC(=O)OCC(=O)NC1CC1 | -1 | 12 | 3 | 11 | 5 | -10
CCCNS(=O)(=O)c1ccc(CCC(=O)Nc2cc(Cl)ccc2Oc2ccccc2)cc1 | 9 | 66* | 6 | 41 | 19 | 25
CCNC(=O)C1(C)CCN(C(=O)c2ccccc2OC)C1 (stereo not given) | x | -1 | x | -2 | 11 | 12
O=C(Nc1ccccc1C(F)(F)F)N1CCC(N2CCCCC2)CC1 | 3 | 84* | 7 | 7 | 9 | x
CCCNC(=O)c1ccc(S(N)(=O)=O)cc1 | -10 | 7 | 4 | -1 | -5 | -13
CCOC(=O)C1CCN(c2ccccc2CN2CCN(c3ccccc3OCC)CC2)CC1 | 7 | 23 | 13 | 92* | -29 | 3
CCCC(C)NC(=O)COC(=O)c1cc(Br)c(Br)s1 (stereo not given) | 7 | 23 | 4 | 2 | 21 | 1
CCc1cc2c(N3CCN(c4ccccc4)CC3)ncnc2s1 | 10 | 61* | 44* | 28 | -32 | 20
O=C(O)COc1ccccc1/C=N/NC(=O)c1cc2ccccc2cc1O | 18 | -12 | -3 | 8 | 12 | -7
Fc1cccc(Cl)c1/C=N/Nc1c(Cl)cncc1Cl | -20 | 53* | 5 | -60 | -95 | 19
CCOc1ccc(-c2nc(CSCC(=O)N3CCN(c4cccc(OC)c4)CC3)c(C)o2)cc1 | x | 59* | 13 | 1 | -12 | 53*
CCOC(=O)[C@H]1[C@H]2COc3ccc(OC)cc3[C@H]2N2C(=O)CNC(=O)[C@@]12C | -1 | 16 | 0 | -7 | 20 | -17
Cc1ccc(C(=O)c2oc3ccc(Cl)cc3c2NC(=O)CN2CCN(C)CC2)cc1 | 10 | -101 | -12 | 107* | -50 | -108
COc1ccccc1Nc1nnc(SCC2CCCCO2)s1 (stereo not given) | -6 | 65* | 37 | -102 | -133 | 29
C#Cc1ccc(NC(=O)C2(C)CCN2C(=O)CC(c2ccccc2)c2ccccc2)cc1 (stereo not given) | x | 3 | x | 20 | 5 | 16
CCC(C)Nc1nc(N)c([N+](=O)[O-])c(Nc2ccccc2OC)n1 (stereo not given) | 0 | 11 | -16 | 60* | 12 | -15
Clc1cccc(Cc2c(-c3ccco3)nc3ccc(Br)cn23)c1 | x | 46 | x | -8 | 24 | 6
